In PubChem BioAssay:
The source made the active and inactive calls.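 The calls were made as follows, unless noted: active = visually confirmed hit in the image check and inhibition above 20%; inconclusive = visually confirmed hit but inhibition not above 20%; inactive = no visual hit in the image check.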

Columns and labels:
[1] = inhibitors of TNFa-induced NFkB p65 translocation, primary screen, imaging, HUVEC, MLSMR starter and 10KST1 sets (AID 438;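 active = inhibition above 20% together with a positive visual image hit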;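 also: compound added about 3h40 before a 20 min TNFalpha stimulation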;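 as to inhibition: signal is the nuclear over cytoplasmic p65 intensity ratio per well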); settings: HUVEC TNFa-induced p65 nuclear translocation; cell count: measured here: nuclei count (cytotoxicity indicator), at 2.08 µM; inhibition: at 2 µM, stronger effect = higher value, 0% TNFa-plus-vehicle, 100% no-TNFa wells
[2] = reduction of polyQ htt aggregates in cells – imaging, exon1htt(103Q)mCFP cells, high-content imaging, primary screen (AID 483;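 active = visual image review flags a hit and inhibition of aggregation exceeds 20%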;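 also: compound exposure lasted 3 days before fixation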;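 as to nuclei count: percent of the per-plate median nuclei count of sample wells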); settings: exon1htt(103Q)mCFP cell line, aggregate imaging, at 2 µM; inhibition of aggregation: stronger effect = higher value; nuclei count: measured here: cell count, toxicity
[3] = endothelial E-selectin expression blockers – imaging, HUVEC, immunofluorescence, MLSMR starter and 10KST1 sets, primary screen (AID 487); settings: HUVEC TNFalpha-induced E-selectin immunofluorescence imaging, at 2 µM; inhibition: stronger effect = higher value; nuclei count: measured here: cell number, toxicity;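 as to inhibition: signal is fraction of cell area covered by stained E-selectin grains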;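 as to nuclei count: 100% = median nuclei count of all wells on the same plate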
[4] = target: Voltage-gated potassium channel subunit beta-2 (Rattus norvegicus) (UniProt P62483); assay: inhibitors of rat Kvbeta2 reductase activity – biochemical, NADPH fluorescence, primary screen (AID 622;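 active = fluorescence slope higher than the sample average by over 3 SD, cut at about -0.22 in these data, passing the limit was not always enough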;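 also: slope of raw intensity against log time taken from 70 to 1610 s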); settings: recombinant KvBeta, 4-cyanobenzaldehyde reduction, at 10 µM, stronger effect = higher value
Chain of Voltage-gated potassium channel subunit beta-2 (Rattus norvegicus) (P62483 whole entry, looked up): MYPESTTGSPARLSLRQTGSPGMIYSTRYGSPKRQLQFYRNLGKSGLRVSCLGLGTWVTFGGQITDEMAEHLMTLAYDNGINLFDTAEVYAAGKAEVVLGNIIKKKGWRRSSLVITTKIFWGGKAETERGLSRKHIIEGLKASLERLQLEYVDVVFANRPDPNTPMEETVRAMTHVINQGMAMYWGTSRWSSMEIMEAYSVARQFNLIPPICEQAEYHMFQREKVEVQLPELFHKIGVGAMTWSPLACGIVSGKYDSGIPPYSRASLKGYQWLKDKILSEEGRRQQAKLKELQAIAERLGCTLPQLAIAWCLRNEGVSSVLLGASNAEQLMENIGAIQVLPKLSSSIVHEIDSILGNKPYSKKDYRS

[5] = target: Voltage-gated potassium channel subunit beta-2 (Rattus norvegicus) (UniProt P62483); assay: enhancers of rat Kvbeta2 NADPH turnover – biochemical, NADPH fluorescence, primary screen (AID 623;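 active = NADPH fluorescence slope more negative than the mean of all samples by about 3 SD, 99.7% confidence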;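 also: fluorescence intensity change per second fitted from 20 to 320 s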); settings: Recombinant KvBeta, NADPH fluorescence decrease slope, 10 min; at 10 µM; stronger effect = lower value
[6] = target: Alpha-2C adrenergic receptor (Homo sapiens) (UniProt P18825); assay: compounds altering alpha2C-coupled GIRK flux – cell-based, HEK293 alpha2C/GIRK1/2, thallium flux, primary screen (AID 624;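 active = fluorescence slope after compound addition differing from the mean of all screened samples at 99.7% confidence, in either direction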;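 also: slope of fluorescence ratio to pre-addition baseline per second over 15 to 24 s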); settings: thallium flux BTC fluorescence, at 10 µM, actives lie on both sides
Chain of Alpha-2C adrenergic receptor (Homo sapiens) (P18825 whole entry, looked up): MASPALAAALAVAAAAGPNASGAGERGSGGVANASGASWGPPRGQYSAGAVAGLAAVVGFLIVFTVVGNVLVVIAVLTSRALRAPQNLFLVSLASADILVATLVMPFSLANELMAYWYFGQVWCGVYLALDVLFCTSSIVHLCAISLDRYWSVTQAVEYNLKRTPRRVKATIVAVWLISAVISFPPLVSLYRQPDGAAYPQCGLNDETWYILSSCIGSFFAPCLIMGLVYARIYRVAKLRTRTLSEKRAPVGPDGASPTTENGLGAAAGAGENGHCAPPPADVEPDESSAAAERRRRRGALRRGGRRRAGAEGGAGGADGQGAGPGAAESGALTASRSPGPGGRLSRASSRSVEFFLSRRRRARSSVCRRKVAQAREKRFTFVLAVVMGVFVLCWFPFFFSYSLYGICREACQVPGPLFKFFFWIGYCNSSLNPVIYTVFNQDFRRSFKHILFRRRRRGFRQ

[7] = blockers of RIG-like receptor reporter activation – cell-based, Sendai virus stimulus, luciferase, 10K MLSCN set, TLR/RLR signaling modifier project, primary screen (AID 602276;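 active = inhibition at or above 50% at 10 µM; inactive = inhibition below 50%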;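 also: firefly luciferase from ISG56 promoter only with Renilla not read in this screen; 0% = Sendai virus plus DMSO and 100% = medium plus DMSO without virus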); settings: HEK293 RL24 IRF3 luciferase reporter, at 10 µM, stronger effect = higher value
[8] = TLR3 IRF3 reporter activation blockers – cell-based, poly I:C stimulus, luciferase, 10K MLSCN set, primary screen (AID 602277;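 active = inhibition of the reporter signal at or above 50%; inactive = inhibition below 50%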); settings: HEK293-TLR3 RL24 IRF3 luciferase reporter, at 10 µM, stronger effect = higher value

Row | Compound | cell count [1] | inhibition [1] | inhibition of aggregation [2] | nuclei count [2] [%] | inhibition [3] | nuclei count [3] [%] | fluorescence slope [4] | NADPH fluorescence slope [5] | slope [6] | inhibition [7] | inhibition [8]
1 | CN=C(Nc1cc(C)nn1-c1ccccc1)c1ccccc1 | 455 | 0.5% (inactive) | -5.8% (inactive) | 114 | 23% (inactive) | 90.5 | -0.519 (inactive) | -2.6e-05 (inactive) | 0.00474 (inactive) | 12.8% (inactive) | 17.1% (inactive)
2 | CSc1nc(=NC(C)=O)ss1 | 723 | -18.1% (inactive) | -0.1% (inactive) | 106 | 22.2% (inactive) | 110 | -0.528 (inactive) | -5.6e-05 (inactive) | 0.00608 (inactive) | 4% (inactive) | 8.14% (inactive)
3 | C=CCN=C1SCC(=O)N1S(=O)(=O)c1ccc(C)cc1 | 342 | -0.2% (inactive) | 3.3% (inactive) | 91.1 | -135% (inactive) | 124 | -0.364 (inactive) | -6.1e-05 (inactive) | 0.00404 (inactive) | 5.91% (inactive) | 11.1% (inactive)
4 | COc1c(S(=O)(=O)n2nc(C)cc2C)ccc(Cl)c1Cl | 536 | 11.4% (inactive) | -8.9% (inactive) | 120 | -25.3% (inactive) | 68.4 | -0.434 (inactive) | -7.2e-05 (inactive) | 0.0052 (inactive) | -8.21% (inactive) | 15.5% (inactive)
5 | O=C(CSc1nnc(-c2ccccc2F)o1)OCc1ccccc1 | 323 | 8.7% (inactive) | -1.8% (inactive) | 89.1 | -69.6% (inactive) | 99.9 | -0.428 (inactive) | 1.9e-05 (inactive) | 0.00527 (inactive) | 4.91% (inactive) | 34.1% (inactive)
6 | CCOc1ccc(-c2nc(C#N)c(N3CCCCCC3)o2)cc1 | 759 | 6% (inactive) | 11.5% (inactive) | 110 | -122% (inactive) | 114 | -0.579 (inactive) | -1.9e-05 (inactive) | 0.0066 (inactive) | -2.19% (inactive) | 4.25% (inactive)
7 | COCCN(CCOC)Cc1c(C)[nH]c2ccccc2c1=O | 398 | 6.8% (inactive) | 12.7% (inactive) | 93.3 | 1.8% (inactive) | 104 | -0.351 (inactive) | -1.7e-05 (inactive) | 0.00544 (inactive) | 3.05% (inactive) | 24.8% (inactive)
8 | CCOCCCNC(=O)C1CCC(CNS(=O)(=O)c2cccc3nsnc23)CC1 (stereo not given) | 808 | 6.8% (inactive) | -28.4% (inactive) | 103 | -19.9% (inactive) | 119 | -0.476 (inactive) | -4.4e-05 (inactive) | 0.00547 (inactive) | 8.12% (inactive) | 22.9% (inactive)
9 | COc1ccc(/C=N/n2cc(-c3ccc(OC)cc3)nc2N)cc1 | 351 | 10.9% (inactive) | 2.2% (inactive) | 107 | 6.3% (inactive) | 117 | -0.246 (inactive) | 1.1e-05 (inactive) | 0.00586 (inactive) | 8.24% (inactive) | 2.92% (inactive)
10 | O=C1C(Cl)=C(N2CCOCC2)C(=O)N1CCc1ccccc1 | 373 | 2.8% (inactive) | -26.1% (inactive) | 97.1 | -20.9% (inactive) | 94.6 | -0.356 (inactive) | -8.5e-06 (inactive) | 0.0076 (inactive) | -18.6% (inactive) | -16.7% (inactive)
11 | CCOc1ccc(-c2nc(C#N)c(N3CCN(C)CC3)o2)cc1 | 447 | 7.9% (inactive) | -9.4% (inactive) | 102 | -123% (inactive) | 127 | -0.415 (inactive) | -1.8e-05 (inactive) | 0.00522 (inactive) | 10.5% (inactive) | 11% (inactive)
12 | COc1ccc(CNc2ccc(C(=O)O)cc2)cc1 | 511 | -28.3% (inactive) | -17.2% (inactive) | 116 | -61% (inactive) | 107 | -0.513 (inactive) | -3.9e-05 (inactive) | 0.00575 (inactive) | -4.3% (inactive) | -15.8% (inactive)
13 | CN(CC(=O)N1CCCc2c1c(=O)oc1ccc(O)cc21)Cc1ccccc1 | 418 | 5.7% (inactive) | -21% (inactive) | 97.1 | -85.3% (inactive) | 117 | -0.258 (inactive) | -4.5e-05 (inactive) | 0.00473 (inactive) | 11.5% (inactive) | 27.4% (inactive)
14 | O=C(CCN1C(=O)C2C3C=CC(C3)C2C1=O)Nc1c(F)cc(F)cc1Br (stereo not given) | 827 | -6.6% (inactive) | 16.5% (inactive) | 95.3 | -21.9% (inactive) | 120 | -0.587 (inactive) | -6.8e-05 (inactive) | 0.00666 (inactive) | -0.108% (inactive) | 11.7% (inactive)
15 | COc1ccccc1C(=O)NCCNC(=O)c1ccco1 | 388 | 6.3% (inactive) | 5.6% (inactive) | 110 | -78% (inactive) | 113 | -0.412 (inactive) | -4.6e-05 (inactive) | 0.00705 (inactive) | -4.73% (inactive) | -9.5% (inactive)
